# In the library only some 0.9% were active in any assay of this set; here they are far more common.
# E coli growth-1 – counter-screen for AddAB inhibitors: E. coli growth inhibition; E. coli V3065 growth, OD600 absorbance, 18 h; inhibition, % at 11.9 µM; 330,000 compounds, 0.27% hits;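 active means inhibition above the campaign's mean inhibition across all tested compounds plus 3 SD, cut at about 9.9% in these data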;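 further: uninfected addAB+ strain grown without phage in ampicillin broth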
# AddAB inh – less growth of phage-infected E. coli with AddAB. 330,000 compounds, 0.29% hits. E. coli expressing H. pylori AddAB, absorbance growth. inhibition, % at 11.9 µM; in the data active means inhibition above about 12%
# Tat export inh – inhibitors of E. coli Tat protein transport; 340,000 compounds, 0.036% hits; E. coli MC4100 TorA-mCherry Tat export, fluorescence; inhibition, % at 10 µM; AID 488895;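 active means mean replicate inhibition at least 50% and at least half of replicates individually reaching 50%; inconclusive means only one of the two criteria met; inactive means neither criterion met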;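 further: exported cargo escapes ClpAP degradation while cytoplasmic cargo is degraded and loses fluorescence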
# Calb FLC – affects C. albicans growth with fluconazole; 300,000 compounds, 0.57% hits; AID 1979; growth inhibition, % (concentration not given with the values); C. albicans CaCi-2 (fluconazole-resistant clinical isolate) + fluconazole, Alamar Blue growth, 48 h;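 active means growth inhibition above about 58% in most replicates, limit read from the data, passing the limit was not always enough; inconclusive means exactly half the replicates above a set limit; inactive means most replicates below a set limit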;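 further: all wells also contain fluconazole at 8 µg/ml as a sub-toxic cotreatment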
# E coli growth-2 – inhibitors of Escherichia coli growth. AID 1053175. 330,000 compounds, 0.21% hits. OD600 absorbance (test concentration not listed). OD600, 23 h; stronger effect = lower value;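 active means OD600 absorbance below the run mean of sample wells minus 3.6 SD, in any replicate, cut at about 0.56 in these data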
# phage Ecoli inh – E. coli growth loss with phage present | growth absorbance | inhibition, % at 11.9 µM | 360,000 compounds, 0.26% hits; in the data active means inhibition above about 11%
# RecBCD conf – confirmation: growth loss of phage-infected RecBCD+ E. coli (RecBCD inhibitor screen). E. coli V66 + T4 2- phage, growth OD. inhibition, % at 11.9 µM. 890 compounds, 45% hits. shares compounds with phage Ecoli inh;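 active means mean inhibition over triplicates exceeding the hit threshold derived in the original primary screen, cut at about 11% in these data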
# Ecoli viability – counter-screen for RecBCD inhibitors: inhibitors of bacterial viability. 890 compounds, 29% hits. shares compounds with phage Ecoli inh. inhibition, % at 11.9 µM. E. coli viability, absorbance (OD) growth. AID 651983; in the data active means inhibition above about 20%;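 further: E. coli strain V66 grown with compound alone and no phage infection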
# AddAB counter – growth loss of phage-infected AddAB E. coli, RecBCD counter-screen; shares compounds with phage Ecoli inh; E. coli expressing H. pylori AddAB + T4 phage, OD growth; gene 2 mutant T4, recBCD-deleted host; inhibition, % at 11.9 µM; 890 compounds, 45% hits; AID 651984;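 active means mean inhibition above the solvent-only control wells' mean plus 3 SD, cut at about 22% in these data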;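 further: higher means less bacterial growth from phage killing when AddAB is blocked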
# Numbers stand for hits; 0 = inactive; ? = inconclusive; - = no result given.
SMILES,E coli growth-1,AddAB inh,Tat export inh,Calb FLC,E coli growth-2,phage Ecoli inh,RecBCD conf,Ecoli viability,AddAB counter
CC(C)C[C@H]1CNC(=S)N1C[C@H]1CCCN1C[C@H](Cc1ccccc1)N1C[C@H](Cc2ccc(O)cc2)N(CC2CCCCC2)C1=S,-,-,-,-,-,11.7,0,0,0
CC(=NNC(=S)Nc1cccc(C)c1)c1ccccn1,-,-,0,-,-,14,16,0,0
COC(=O)C1NC(C(NC(=O)COc2ccccc2)C(=O)NCc2ccccc2)SC1(C)C (stereo not drawn),-,-,-,-,0,-,-,-,-
Cc1ccc(-c2[nH]ncc2C=Nn2c(COc3ccccc3)nc3ccccc3c2=O)cc1,-,-,-,-,0,-,-,-,-
CCOc1cccc(C=NNC(=O)C(=O)Nc2cccc(C(F)(F)F)c2)c1O,-,-,-,-,-,18,11,0,0
c1ccc(-c2cc3c(ccc4nonc43)nn2)cc1,0,0,0,0,0,0,-,-,-
Cc1ccnc(NC(=O)c2ccccc2[N+](=O)[O-])c1,0,0,0,0,0,0,-,-,-
O=C(Nc1ccccc1)Nc1cc(OCC(F)(F)F)cc(OCC(F)(F)F)c1,-,-,0,0,0,15.7,0,0,0
CC(=O)NNC(=S)NC(=O)c1ccc(C)cc1,0,0,0,0,0,0,-,-,-
CN1CCSc2ccc(C(=O)Nc3ccc(Cl)cc3)cc21,0,0,0,0,-,100,0,0,0
On1onc2c3cc(-c4ccccc4)nc3ccc21,11.5,0,0,-,0.469,12.7,0,0,0
Nc1nc(N)c2cc([N+](=O)[O-])ccc2n1,-,-,0,-,0,0,-,-,-
Cc1ccc(-c2cnc(NCc3cc4c(cc3[N+](=O)[O-])OCO4)n2C)cc1C,0,0,0,0,0,11.2,0,0,0
COc1cc(OC)cc(-c2nc3ccccc3c(=O)n2OC(=O)c2ccc(Br)cc2)c1,0,0,0,0,0,0,-,-,-
COc1cccc(-c2cnc(C(O)c3cccc(OC)c3)[nH]2)c1 (stereo not drawn),-,-,-,-,-,11.1,0,0,0
COc1ccc(NC(=O)CCC(=O)NN=Cc2ccc([N+](=O)[O-])s2)cc1,-,-,-,-,0,-,-,-,-
O=[N+]([O-])c1ccc(C(O)C(CO)NC(=S)Nc2ccccc2)cc1 (stereo not drawn),0,0,0,0,0,0,-,-,-
COc1ccccc1N1CCN(Cc2cc(Br)c(O)c3ncccc23)CC1,12.2,0,0,88.3,0,11.6,0,0,0
CC1CCCC(C)N1c1nnc(NC(=O)c2cc(-c3ccc(Br)cc3)on2)s1 (stereo not drawn),0,0,0,0,-,95,0,0,0
Nc1nc(-c2ccccn2)nc(N)c1Cc1ccccc1F,0,0,0,0,0,0,-,-,-
CCOC(=O)C=Cc1ccc2c(c1)S(=O)(=O)N(c1cccc(OC)c1)C2CC(=O)OCC (stereo not drawn),-,-,-,-,0,-,-,-,-
O=C(NN=Cc1ccc(O)c(O)c1)C1CC1,-,-,-,-,0,-,-,-,-
Nc1nc(N)c2c(ccc3c2ccn3Cc2cccc([N+](=O)[O-])c2)n1,-,-,-,-,-,100.2,102.9,103.1,102.5
Cn1cc(CC(=O)N2CCN(c3ccccc3F)CC2)c2ccccc21,0,0,0,0,0,84.4,0,0,0
COC(=O)[C@@]1(Cc2ccc(F)cc2)C2c3cc(C(=O)N(C)C)n(Cc4c(CO)[nH]cc(C)c4=O)c3CC2CN1C(=O)c1ccccc1 (stereo partly drawn),-,-,-,-,0,-,-,-,-
SMILES,E coli growth-1,AddAB inh,Tat export inh,Calb FLC,E coli growth-2,phage Ecoli inh,RecBCD conf,Ecoli viability,AddAB counter
CN(CC(=O)Nc1ccc(F)cc1)C(=O)CSc1nc2ncc(Cl)cc2[nH]1,0,0,0,0,0,0,-,-,-
O=[N+]([O-])c1cccc(N=Nc2ccc(O)cc2O)c1,-,-,0,-,0,0,-,-,-
CC(CO)NC(=O)C(C)C1C[C@@]1(C)C(NC(=O)OCc1ccccc1)c1ccccc1 (stereo partly drawn),-,-,-,-,0,-,-,-,-
Cc1ccc(-c2cnc(C(O)c3cc(C)cc(C)c3)[nH]2)cc1 (stereo not drawn),-,-,-,-,-,17.1,10.9,0,0
Nc1ncn(C2CC(O)C(CO)O2)c(=O)n1 (stereo not drawn),-,-,-,-,0,-,-,-,-
O=C(C1=CC(c2csc3ccccc23)CC(OCc2ccc(CO)cc2)O1)N1CCOCC1 (stereo not drawn),-,-,-,-,0,-,-,-,-
O=S(=O)(c1ccc(Cl)nc1)N1CCc2ccccc21,0,0,0,0,0,95,0,0,0
FC(F)Sc1ccc(NC(=S)NCc2ccccc2)cc1,0,0,0,0,0,12.7,0,0,0
CCOc1ccc(C=C(NC(=O)c2ccccc2Cl)C(=O)O)cc1,-,-,-,-,0,-,-,-,-

# Screening results as filed in PubChem.
